The text below walks through data of PubChem BioAssay (NCATS).

Assay [1] concerns the target Glucocorticoid receptor (Homo sapiens) (UniProt P04150). Put plainly: qHTS assay for small molecule agonists of glucocorticoid receptor signaling (AID 588532; active = well fitted curve in the direction sought with a large enough effect in the signal ratio, with a control signal flat; the % refers to the signal ratio;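 note: 100% = dexamethasone at 0.1 µM and 0% = DMSO only wells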). The note with it: HeLa MMTV-bla, beta-lactamase ratio, agonist, 18 h; stronger effect = higher value; percent of dexamethasone control, DMSO zero. The gist of the method: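 Quantitative HTS using CellSensor MMTV-bla HeLa cells in charcoal/dextran-treated serum; compounds tested up to 92 uM. After 18 h at 37 C, CCF4 dye reported reporter induction.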
In general terms: Quantitative high-throughput screening tests each substance at several concentrations.

Assay [2] in a line: qHTS assay for small molecule antagonists of peroxisome proliferator-activated receptor delta signaling (AID 588535; active = well fitted inhibition curve with a large enough effect in the signal ratio, with a control signal flat, not every such curve was filed as active; the % refers to the signal ratio;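 for max response: cells co-treated with a PPAR-delta agonist as stimulator during compound exposure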). The conditions noted are these: HEK293T PPARd-UAS-bla, beta-lactamase FRET ratio, 18 h; 460 nm channel. The gist of the method:
(§1)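 Antagonist-mode qHTS using GeneBLAzer PPAR-delta-UAS-bla HEK293T cells; compound exposure 18 hrs at 37 C over a titration. Ratiometric CCF4 fluorescence at 460/530 nm; concentration-response points fitted to the Hill equation.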

The target in assay [3] is Peroxisome proliferator-activated receptor delta (Homo sapiens) (UniProt Q03181). The description is as above. The note with it: HEK293T PPARd-UAS-bla, beta-lactamase FRET ratio, 18 h; series mostly up to 76.7 µM. The gist of the method:
as §1

The target in assay [4] is Peroxisome proliferator-activated receptor gamma (Homo sapiens) (UniProt P37231). Put plainly: qHTS assay for small molecule agonists of peroxisome proliferator-activated receptor gamma signaling (AID 588536; active = well fitted curve in the direction sought with a large enough effect in the signal ratio, with a control signal flat, not every such curve was filed as active; the % refers to the signal ratio). The conditions noted are these: HEK293 PPARg-UAS-bla, beta-lactamase ratio, 16 h, percent of rosiglitazone response, DMSO as zero; series mostly up to 76.7 µM. The essentials: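 Beta-lactamase reporter read-out: CCF4 fluorescence (ex 405, em 460/530 nm) after 2 h at RT. HEK293 GeneBLAzer cells were treated for 16 h at 37 C. Hill fits gave EC50 and efficacy versus 2 uM rosiglitazone (100%) and DMSO (0%).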
Chain of Peroxisome proliferator-activated receptor gamma (Homo sapiens) (P37231 whole entry, looked up): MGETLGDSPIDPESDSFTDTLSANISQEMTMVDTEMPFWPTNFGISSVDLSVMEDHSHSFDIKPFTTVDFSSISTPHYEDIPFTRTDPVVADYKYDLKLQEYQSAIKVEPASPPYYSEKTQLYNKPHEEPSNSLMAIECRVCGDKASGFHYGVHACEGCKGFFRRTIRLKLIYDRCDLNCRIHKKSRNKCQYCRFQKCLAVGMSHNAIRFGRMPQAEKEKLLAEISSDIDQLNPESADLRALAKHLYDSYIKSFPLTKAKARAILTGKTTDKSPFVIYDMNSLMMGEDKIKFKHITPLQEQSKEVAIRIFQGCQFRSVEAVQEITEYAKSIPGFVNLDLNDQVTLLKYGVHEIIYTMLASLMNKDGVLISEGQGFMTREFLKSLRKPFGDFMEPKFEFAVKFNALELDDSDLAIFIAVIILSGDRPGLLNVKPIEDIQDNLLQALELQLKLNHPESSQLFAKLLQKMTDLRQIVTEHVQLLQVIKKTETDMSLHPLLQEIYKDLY

The target in assay [5] is Vitamin D3 receptor (Homo sapiens) (UniProt P11473). Put plainly: qHTS assay for small molecule antagonists of vitamin D receptor signaling (AID 588541; calls by dose curve;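 note: receptor activated by calcitriol during compound treatment; % is set by controls: 0 for no effect and ±100 for the full control effect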). The note with it: HEK293T VDR-UAS-bla, beta-lactamase ratio, antagonist mode; series mostly up to 76.7 µM. The essentials:
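Antagonist-mode beta-lactamase reporter assay: HEK293T VDR-UAS-bla cells were exposed to titrated compound alongside 1-alpha,25-dihydroxyvitamin D3 at 3 nM final for 16 h. Values were normalized to the 50 nM agonist control and DMSO basal, with IC50 and efficacy from Hill equation fits.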

The target is the same in assay [6]. Put plainly: qHTS assay for small molecule agonists of vitamin D receptor signaling (AID 588543; calls by dose curve;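 note: 0% = DMSO basal and 100% = reference agonist control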). The conditions noted are these: HEK293T VDR-UAS-bla, beta-lactamase ratio, 16 h; series mostly up to 76.8 µM. The essentials:
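VDR-UAS-bla HEK293T cells, 2000/well, 2% charcoal-stripped FBS; compound titration 16 h at 37 C; CCF4 beta-lactamase ratio read. Normalized to 50 nM 1-alpha,25-dihydroxyvitamin D3 (100%) and DMSO; Hill fit gives EC50, efficacy.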

Assay [7] in a line: qHTS assay for small molecule agonists of retinoid X receptor alpha signaling (AID 588544). The conditions noted are these: HEK293T RXRa-UAS-bla, beta-lactamase reporter, 18 h; 530 nm emission.
The target in assay [8] is Thyroid hormone receptor beta (Homo sapiens) (UniProt P10828). Put plainly: qHTS assay for small molecule agonists of thyroid hormone receptor beta signaling (AID 588545; calls by dose curve). The conditions noted are these: TR-UAS-bla GripTite HEK 293, beta-lactamase ratio, agonist mode, 18 h; series mostly up to 76.7 µM. The gist of the method: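 In this cell-based screen, titrated compounds act on HEK 293 cells held in medium with 2% charcoal/dextran FBS, NEAA and pyruvate for 18 hrs at 37 C. Responses are expressed relative to T3 (10 nM) as 100% and basal DMSO as 0%.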
Chain of Thyroid hormone receptor beta (Homo sapiens) (P10828 whole entry, looked up): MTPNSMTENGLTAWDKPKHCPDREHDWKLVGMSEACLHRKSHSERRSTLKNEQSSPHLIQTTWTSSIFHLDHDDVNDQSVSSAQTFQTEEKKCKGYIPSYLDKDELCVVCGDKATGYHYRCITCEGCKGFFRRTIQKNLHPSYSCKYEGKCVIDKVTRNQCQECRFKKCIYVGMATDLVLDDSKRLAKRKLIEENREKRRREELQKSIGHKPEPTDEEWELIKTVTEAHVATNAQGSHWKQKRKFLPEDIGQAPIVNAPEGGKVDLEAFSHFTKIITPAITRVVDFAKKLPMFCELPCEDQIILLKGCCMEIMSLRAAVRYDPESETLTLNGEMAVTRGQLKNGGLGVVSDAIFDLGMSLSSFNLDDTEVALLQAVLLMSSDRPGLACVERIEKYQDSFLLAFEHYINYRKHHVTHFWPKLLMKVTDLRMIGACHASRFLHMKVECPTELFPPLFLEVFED

Assay [9] is described as follows: qHTS assay for small molecule antagonists of retinoid X receptor alpha signaling (AID 588546; active = well fitted inhibition curve with a large enough effect in the signal ratio, with a control signal flat, not every such curve was filed as active; the % refers to the signal ratio;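 note: cells stimulated with 9-cis-retinoic acid as agonist; % is set by controls: 0 for no effect and ±100 for the full control effect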). The note with it: HEK293T RXRa-UAS-bla, beta-lactamase ratio, antagonist mode; measured here: W530 green channel, cytotoxicity proxy. The gist of the method: (§2)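 Beta-lactamase reporter inhibition, read as CCF4 fluorescence ratio (ex 405, em 460/530 nm) after 2 h at RT. HEK293T UAS-bla cells, 2500/well, were stimulated with 9-cis-RA at 500 or 100 nM final alongside test compound for 18 h at 37 C.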

Assay [10] deals with Retinoic acid receptor RXR-alpha (Homo sapiens) (UniProt P19793). The description is as above. The conditions noted are these: HEK293T RXRa-UAS-bla, beta-lactamase ratio, antagonist mode. The gist of the method:
as §2

Assay [11] has as its target Thyroid hormone receptor beta (Homo sapiens) (UniProt P10828). Put plainly: qHTS assay for small molecule antagonists of thyroid hormone receptor beta signaling (AID 588547; active = well fitted inhibition curve with a large enough effect in the signal ratio, with a control signal flat, not every such curve was filed as active; the % refers to the signal ratio;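 note: cells stimulated with 0.4 nM T3 agonist during compound exposure; % is set by controls: 0 for no effect and ±100 for the full control effect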). The conditions noted are these: TR-UAS-bla HEK293, beta-lactamase ratio, antagonist mode, 18 h. The gist of the method: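 Inhibition of T3-driven (0.4nM final) beta-lactamase reporter activity was measured over 0.59 nM to 92 uM compound after 18 h at 37 C. The cells were GripTite HEK293 TR-UAS-bla in charcoal/dextran-stripped serum, with CCF4 ratio read-out and IC50 from Hill fits.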

Assay [12] is described as follows: qHTS assay for small molecule activators of the p53 signaling pathway (AID 651743; active = well fitted activation curve with a large enough effect in the signal ratio, not every such curve was filed as active; the % refers to the signal ratio; note: % of control where 0% means no effect). The conditions noted are these: HCT-116 p53RE-bla, beta-lactamase FRET ratio, 16 h; activation: stronger effect = higher value. The essentials: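 A beta-lactamase reporter under p53 response element control, stably carried by HCT-116 cells, reported pathway activation. Test compounds were applied for 16 hours at 37 C, and fluorescence was measured 2 hours after adding the B/G FRET substrate.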

Assay [13] is described as follows: qHTS assay for environmental chemicals that activate the Aryl hydrocarbon Receptor (AhR) signaling pathway (AID 651777). Note: % of control where 0% means no effect; nearly all actives have a fitted effect of over 15% in size. The note with it: 1A2-DRE human hepatoma cells, luciferase, 24 h; activation: stronger effect = higher value. The essentials: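 Reporter gene assay: hepatoma cells with DRE/CYP1A2-luciferase, 24 hr compound incubation at 37 C, 5% CO2, luminescence after One-Glo (30 min, RT).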

For assay [14], the target named is Peroxisome proliferator-activated receptor alpha (Homo sapiens) (UniProt Q07869). Put plainly: qHTS assay for small molecule agonists of the peroxisome proliferator-activated receptor alpha (PPARalpha) signaling pathway (AID 651778). For max response: % of control where 0% means no effect. Note: potency is the fitted concentration of half-maximal effect. The note with it: PathHunter PPARalpha complementation, chemiluminescence, 6 h; max response: stronger effect = higher value. The gist of the method:
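Chemiluminescence from complemented enzyme reported PPARalpha activation in cells after 6 hr of compound treatment at 37 C. The detection reagent was incubated for 60 min at room temperature, and compounds were scored as agonists.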

A short description of assay [15]: qHTS assay for small molecule agonists of the antioxidant response element (ARE) signaling pathway measured by Nrf2-dependant transcriptional activity (AID 720636; active = well fitted curve in the direction sought with a large enough effect in the repeat runs; an effect the other way counts as inactive or inconclusive;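 note: HepG2 cells with an ARE-driven luciferase reporter; % of control where 0% means no effect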). The conditions noted are these: ARE-luc HepG2, Nrf2 luciferase reporter, 16 h; series mostly up to 92.4 µM. The essentials:
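Nrf2-dependent transcription is measured in ARE-luc HepG2 cells: compound is applied for 16 hr at 37 C after a 6 hr attachment period, and luciferase activity is quantified by luminescence using ONE-Glo.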

The nature of assay [16]: qHTS assay for small molecule agonists of the antioxidant response element (ARE) signaling pathway measured by Nrf2-dependant transcriptional activity - cell viability counter screen (AID 720653; active = well fitted curve in the direction sought with a large enough effect in the repeat runs; an effect the other way counts as inactive or inconclusive; note: % is set by controls: 0 for no effect and ±100 for the full control effect). The conditions noted are these: ARE-bla HepG2 viability, CellTiter-Glo ATP luminescence, 16 h; max response: stronger effect = lower value. The essentials: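 Cytotoxicity counter screen: intracellular ATP quantified by CellTiter-Glo luminescence in the same ARE-bla HepG2 plates, after 16 h compound exposure and a 2 h beta-lactamase substrate step.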

Assay [17] can be described thus: qHTS assay for cell viability of HEK293 cells (AID 743288). Note: % is set by controls: 0 for no effect and ±100 for the full control effect; nearly all actives have a fitted effect of over 50% in size. The conditions noted are these: ATP luminescence (CellTiter-Glo), 18 h; max response: stronger effect = lower value. The gist of the method: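 Steps: plate 2,000 parental HEK293 cells per well; incubate ≥5 h, 37 C; add compounds in DMSO; incubate 18 h, 37 C; add CellTiter-Glo; wait 30 min at room temperature; read luminescence.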

Assay [18] can be described thus: qHTS assay for cell viability of the p53RE-bla HCT-116 cell line (AID 743292). Note: % is set by controls: 0 for no effect and ±100 for the full control effect; nearly all actives have a fitted effect of over 55% in size. The note with it: p53RE-bla HCT-116 viability, ATP luminescence, 16 h; series mostly up to 95 µM. The gist of the method: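 ATP-based luminescence, 16 h compound exposure at 37 C, p53RE-bla HCT-116 cells at 4,000/well.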
Assay [19] addresses Nuclear receptor subfamily 1 group I member 2 (Rattus norvegicus) (UniProt Q9R1A7). Put plainly: qHTS assay for small molecule activators of the rat pregnane X receptor (rPXR) signaling pathway (AID 651751; call rule not given here; note: 0% is about no effect). The note with it: rPXR reporter cells, luciferase (One-Glo), 24 h.
Assay [20] can be described thus: qHTS assay for small molecule activators of the human pregnane X receptor (PXR) signaling pathway (AID 720659; call rule not given here; note: 0% is about no effect). The note with it: DPX-2 HepG2 CYP3A4-luciferase, 24 h; series mostly up to 92.3 µM.

Each structure is given as a SMILES string. Records with an inconclusive call do not appear. Active and inactive are the calls of the source. Unless noted, calls come from the whole dose curve; as a rule, active = well fitted curve in the direction sought with a large enough effect; inconclusive = small, poorly fitted or top-dose-only effect, or another doubt; inactive = no such curve, though single readings can be large; an effect the other way counts as inactive or inconclusive.

Chain of Nuclear receptor subfamily 1 group I member 2 (Rattus norvegicus) (Q9R1A7 whole entry, looked up): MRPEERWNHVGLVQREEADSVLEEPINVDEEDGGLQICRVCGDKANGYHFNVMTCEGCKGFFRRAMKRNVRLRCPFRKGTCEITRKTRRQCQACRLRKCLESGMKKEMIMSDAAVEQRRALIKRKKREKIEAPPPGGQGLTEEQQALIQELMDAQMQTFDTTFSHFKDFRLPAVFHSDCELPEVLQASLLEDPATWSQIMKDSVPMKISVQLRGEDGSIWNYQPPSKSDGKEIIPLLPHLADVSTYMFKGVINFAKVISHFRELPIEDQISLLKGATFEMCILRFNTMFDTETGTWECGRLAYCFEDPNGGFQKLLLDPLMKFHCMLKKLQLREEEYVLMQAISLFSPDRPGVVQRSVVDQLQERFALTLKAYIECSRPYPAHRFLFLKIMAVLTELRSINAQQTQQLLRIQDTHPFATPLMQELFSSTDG
Chain of Peroxisome proliferator-activated receptor alpha (Homo sapiens) (Q07869 whole entry, looked up): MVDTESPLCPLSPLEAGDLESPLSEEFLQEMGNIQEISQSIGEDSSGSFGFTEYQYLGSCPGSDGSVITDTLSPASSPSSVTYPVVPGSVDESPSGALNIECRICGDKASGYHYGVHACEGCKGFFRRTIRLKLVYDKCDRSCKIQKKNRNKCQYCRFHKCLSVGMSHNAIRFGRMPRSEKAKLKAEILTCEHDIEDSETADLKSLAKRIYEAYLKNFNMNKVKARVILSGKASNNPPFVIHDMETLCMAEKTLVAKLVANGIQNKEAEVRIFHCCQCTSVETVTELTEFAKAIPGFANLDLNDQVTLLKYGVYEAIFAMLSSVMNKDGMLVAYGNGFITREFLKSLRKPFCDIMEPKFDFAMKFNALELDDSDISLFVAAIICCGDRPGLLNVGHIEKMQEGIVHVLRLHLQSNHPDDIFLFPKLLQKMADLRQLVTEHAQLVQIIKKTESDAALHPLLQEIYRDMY
Chain of Retinoic acid receptor RXR-alpha (Homo sapiens) (P19793 whole entry, looked up): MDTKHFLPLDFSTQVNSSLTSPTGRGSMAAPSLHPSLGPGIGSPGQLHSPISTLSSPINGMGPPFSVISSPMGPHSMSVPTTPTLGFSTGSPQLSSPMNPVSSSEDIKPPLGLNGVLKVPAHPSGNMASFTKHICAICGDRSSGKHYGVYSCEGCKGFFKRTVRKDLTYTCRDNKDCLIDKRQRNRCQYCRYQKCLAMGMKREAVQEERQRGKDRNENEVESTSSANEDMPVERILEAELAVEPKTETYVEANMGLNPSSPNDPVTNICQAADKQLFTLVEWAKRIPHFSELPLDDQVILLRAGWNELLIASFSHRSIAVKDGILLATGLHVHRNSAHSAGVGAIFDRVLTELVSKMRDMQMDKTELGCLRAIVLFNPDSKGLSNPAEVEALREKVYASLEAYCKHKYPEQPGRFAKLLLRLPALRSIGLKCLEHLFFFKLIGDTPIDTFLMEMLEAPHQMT
Chain of Peroxisome proliferator-activated receptor delta (Homo sapiens) (Q03181 whole entry, looked up): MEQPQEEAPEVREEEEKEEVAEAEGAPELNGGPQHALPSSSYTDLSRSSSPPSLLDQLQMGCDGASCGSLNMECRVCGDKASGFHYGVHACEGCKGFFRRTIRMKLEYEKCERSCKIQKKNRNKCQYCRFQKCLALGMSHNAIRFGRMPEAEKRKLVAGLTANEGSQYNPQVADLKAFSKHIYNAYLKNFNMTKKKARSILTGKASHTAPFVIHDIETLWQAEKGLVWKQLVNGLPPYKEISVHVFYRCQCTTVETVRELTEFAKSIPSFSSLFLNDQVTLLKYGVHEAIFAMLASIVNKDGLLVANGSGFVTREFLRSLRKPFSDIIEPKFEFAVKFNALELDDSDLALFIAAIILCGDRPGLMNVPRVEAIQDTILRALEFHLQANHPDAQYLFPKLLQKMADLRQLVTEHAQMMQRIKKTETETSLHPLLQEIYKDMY
Chain of Vitamin D3 receptor (Homo sapiens) (P11473 whole entry, looked up): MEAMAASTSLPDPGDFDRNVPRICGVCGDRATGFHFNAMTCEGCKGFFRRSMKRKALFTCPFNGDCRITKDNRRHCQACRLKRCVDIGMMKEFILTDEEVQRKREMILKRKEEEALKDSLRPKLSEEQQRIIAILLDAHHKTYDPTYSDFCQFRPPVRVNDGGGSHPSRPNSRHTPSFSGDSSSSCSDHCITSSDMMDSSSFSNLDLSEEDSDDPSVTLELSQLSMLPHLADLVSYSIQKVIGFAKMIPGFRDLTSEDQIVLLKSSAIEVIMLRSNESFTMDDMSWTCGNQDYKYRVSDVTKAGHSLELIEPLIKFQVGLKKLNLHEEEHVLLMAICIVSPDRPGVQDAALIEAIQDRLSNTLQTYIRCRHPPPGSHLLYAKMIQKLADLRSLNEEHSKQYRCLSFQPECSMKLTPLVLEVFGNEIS
Chain of Glucocorticoid receptor (Homo sapiens) (P04150 whole entry, looked up): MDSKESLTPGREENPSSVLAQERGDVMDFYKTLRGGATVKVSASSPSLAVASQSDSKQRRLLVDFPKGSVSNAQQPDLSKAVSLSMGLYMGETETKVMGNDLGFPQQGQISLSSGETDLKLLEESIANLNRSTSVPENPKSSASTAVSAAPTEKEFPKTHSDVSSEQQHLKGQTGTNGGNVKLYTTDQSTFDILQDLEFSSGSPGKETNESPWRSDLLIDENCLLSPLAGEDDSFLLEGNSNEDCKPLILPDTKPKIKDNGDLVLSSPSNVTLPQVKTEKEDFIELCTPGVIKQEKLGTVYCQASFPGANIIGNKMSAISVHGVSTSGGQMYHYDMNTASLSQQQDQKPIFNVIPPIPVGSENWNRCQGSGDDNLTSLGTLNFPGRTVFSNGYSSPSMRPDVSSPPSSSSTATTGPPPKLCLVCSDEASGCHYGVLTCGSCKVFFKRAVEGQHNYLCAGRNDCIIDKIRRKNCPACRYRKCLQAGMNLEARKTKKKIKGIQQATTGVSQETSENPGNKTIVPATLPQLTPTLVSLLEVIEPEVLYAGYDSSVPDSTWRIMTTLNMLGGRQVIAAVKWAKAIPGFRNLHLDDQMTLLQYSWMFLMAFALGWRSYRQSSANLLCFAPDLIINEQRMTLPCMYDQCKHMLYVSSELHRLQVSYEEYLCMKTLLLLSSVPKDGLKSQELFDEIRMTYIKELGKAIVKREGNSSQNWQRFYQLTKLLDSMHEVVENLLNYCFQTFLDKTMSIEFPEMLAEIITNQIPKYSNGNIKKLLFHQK

Consider `CN(C)CCOCCN(C)C`, for which the activation in assay [1] is 11.4% (inactive); in [12], -2.29% (inactive); in assay [13], -2.36% (inactive). The max response is 2.82% in assay [2]; 1.75% in [7]; -5.51% in assay [9]; -8.75% (inactive) in [10]; -0.21% (inactive) in assay [14]; -2.1% (inactive) in assay [16]. Also, the max response was -5.76% (inactive) in assay [17] and 0.876% (inactive) in assay [19]. Besides, the Potency result in [3], in [5], in assay [8], in assay [15] and in assay [18] was “inactive” throughout. Further, the result in [4], in [6] and in assay [20] was inactive. Further, in assay [11], the activity change % (negative = inhibition) was -4.05% (inactive).
As for `CCCCCCCCCCCCCCCO`, the max response in assay [2] is -44.9%; in assay [7], -7.63%; in [9], -3.46%; in assay [10] it was -24% (inactive); in assay [14] it was 0.401% (inactive); in [16], -7.38% (inactive). Further, the max response in assay [17] was -19.2% (inactive); in assay [19] it was 3.48% (inactive). Also, the Potency result in assay [3], in assay [5], in assay [8], in [15] and in [18] was “inactive” throughout. In addition, the outcome in assay [4], in assay [6] and in assay [20] was inactive. Moreover, in [11], the activity change % (negative = inhibition) is 4.44% (inactive). The figures for the activation in [12] and in [13] were -0.317% (inactive) and 2.17% (inactive), respectively.
With `CCCCCCOCCOCCO`, the activation in assay [1] was -12.5% (inactive); in assay [13], -0.48% (inactive). Also, the max response was -32.9% in [2]; -8.61% in [7]; -13.6% in assay [9]; 2.18% (inactive) in assay [10]; 0.465% (inactive) in assay [14]; -7.8% (inactive) in assay [16]. Also, the values for the max response in [17] and in [19] were -5.42% (inactive) and -1.74% (inactive), respectively. In addition, the Potency entry in assay [3], in [8], in assay [15] and in assay [18] was “inactive” throughout. For the same molecule, the result in [4] and in assay [20] was inactive. In addition, the activity change % (negative = inhibition) in assay [11] was -6.1% (inactive).
As for `C=CC(=O)OCCOc1ccccc1`, the results for the activation in assay [1], in assay [12] and in assay [13] were -7.33% (inactive), 0.464% (inactive) and -0.084% (inactive), respectively. For the same molecule, the max response in assay [2] was -44.3%; in assay [9] it was -0.297%; in [10], -20.4% (inactive); in assay [14], -0.522% (inactive); in assay [16], -16.9% (inactive); in [17], -15.9% (inactive). Besides, the max response in [19] was 2.62% (inactive). Moreover, the Potency result in [3], in assay [5], in assay [8] and in assay [18] was “inactive” each time. Further, the result in assay [4], in assay [6] and in assay [20] was inactive. The activity change % (negative = inhibition) in [11] was -3.52% (inactive).
Turning to `CCCCCCC(O)CCCCCCCCCCC(=O)O` (configuration not stated), the activation is -3.25% (inactive) in [1] and -0.827% (inactive) in assay [13]. In addition, the max response in assay [2] was 31.3%; in assay [7], -2.57%; in assay [16], -0.036% (inactive); in assay [17], -10.3% (inactive); in [19], 0.495% (inactive). The Potency entry in [3], in assay [5], in assay [8], in assay [15] and in [18] was “inactive” throughout. For the same molecule, the result in assay [6] and in assay [20] was inactive. In assay [11], the activity change % (negative = inhibition) was -5.14% (inactive). Moreover, the Potency in assay [14] was 31.6 µM (active).
Regarding `CC(COc1ccc(C(C)(C)C)cc1)OS(=O)OCCCl` (configuration not stated), the max response in [2] was 82.6%; in assay [14] it was -2.96% (inactive); in assay [16], -25.1% (inactive); in assay [17], -26.1% (inactive); in [19] it was -11.7% (inactive). In addition, the Potency result in assay [3], in [8] and in assay [18] was “inactive” each time. In [6], the outcome was inactive. In addition, in assay [11], the activity change % (negative = inhibition) is -14.9% (inactive). The results for the activation in [12] and in assay [13] were 8.46% (inactive) and 12.5% (inactive), respectively.
